Laboratory results as given in PubChem BioAssay AID1159580 (chemical genetic matrix, 2015).
Values joined by “and” are separate entries in the source; they are usually repeats but may differ in a detail not shown here. Equal entries are not always repeated. Out of some 5,500 compounds screened, about 2,000 (36%) were called active. Roughly 18% stayed inconclusive and do not appear here. Rule as the data show it: active = normalized growth mostly below about 0.91 (no sharp cut-off); inconclusive = no clear call, values can overlap the other calls; inactive = mostly above about 0.92. This is one part of the list.

Test: chemical genetic growth profiling, strain panel (AID 1159580);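 also: tested at 20 µM; growth read once vehicle control cultures reached saturation at 30 °C; 1 = growth at the plate median or of vehicle wells; lower values mean less growth of the strain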
Conditions: growth OD

Measured: normalized growth

CCCCNC(=O)NS(=O)(=O)c1ccc(C)cc1
inactive: S. cerevisiae deletion strains, locus YJR075W, strain HOC1, hits give low values 0.963 and 0.994 | S. cerevisiae deletion strains, locus YKL009W, strain mrt4, hits give low values 0.953 | S. cerevisiae deletion strains, locus YKL068W, hits give low values 0.98 | S. cerevisiae deletion strains, locus YKL085W, strain MDH1 (second series), hits give low values 0.973 | S. cerevisiae deletion strains, locus YKL085W, strain MDH1, hits give low values 0.973 | S. cerevisiae deletion strains, locus YKL160W, strain elf1, hits give low values 1 | S. cerevisiae deletion strains, locus YKL190W, strain CNB1, hits give low values 0.991 | S. cerevisiae deletion strains, locus YKR001C, strain vps1, hits give low values 0.985 | S. cerevisiae deletion strains, locus YKR026C, strain gcn3, hits give low values 0.999 | S. cerevisiae deletion strains, locus YKR091W, strain srl3, hits give low values 1.01 | S. cerevisiae deletion strains, locus YLL001W, strain dnm1, hits give low values 1.02 | S. cerevisiae deletion strains, locus YLL026W, hits give low values 1.01 | S. cerevisiae deletion strains, locus YLL041C, strain sdh2, hits give low values 1.01 | S. cerevisiae deletion strains, locus YLR027C, strain aat2, hits give low values 1 | S. cerevisiae deletion strains, locus YLR039C, strain RIC1, hits give low values 0.961 | S. cerevisiae deletion strains, locus YLR058C, strain SHM2, hits give low values 0.991 | S. cerevisiae deletion strains, locus YLR102C, strain apc9, hits give low values 0.985 | S. cerevisiae deletion strains, locus YLR113W, strain HOG1, hits give low values 0.915 | S. cerevisiae deletion strains, locus YLR221C, strain rsa3, hits give low values 0.952 | S. cerevisiae deletion strains, locus YLR258W, strain gsy2, hits give low values 1.01 | S. cerevisiae deletion strains, locus YLR262C, strain YPT6 (second series), hits give low values 0.984 | S. cerevisiae deletion strains, locus YLR262C, strain YPT6, hits give low values 0.933 | S. cerevisiae deletion strains, locus YLR268W, strain sec22, hits give low values 0.951 | S. cerevisiae deletion strains, locus YLR320W, strain mms22, hits give low values 0.999 | S. cerevisiae deletion strains, locus YLR330W, strain CHS5, hits give low values 0.986 | S. cerevisiae deletion strains, locus YLR342W, strain FKS1 (second series), hits give low values 1.01 | S. cerevisiae deletion strains, locus YLR342W, strain FKS1, hits give low values 1.02 | S. cerevisiae deletion strains, locus YLR357W, strain rsc2, hits give low values 1.02 | S. cerevisiae deletion strains, locus YLR370C, strain arc18, hits give low values 1.02 | S. cerevisiae deletion strains, locus YLR371W, strain rom2, hits give low values 0.974 | S. cerevisiae deletion strains, locus YLR384C, strain iki3, hits give low values 1.02 | S. cerevisiae deletion strains, locus YLR418C, strain cdc73, hits give low values 1.01 | S. cerevisiae deletion strains, locus YML016C, strain PPZ1, hits give low values 0.996 | S. cerevisiae deletion strains, locus YML032C, strain rad52, hits give low values 0.983 | S. cerevisiae deletion strains, locus YML120C, strain ndi1, hits give low values 1.03 | S. cerevisiae deletion strains, locus YML124C, strain tub3, hits give low values 0.979 | S. cerevisiae deletion strains, locus YMR058W, strain fet3, hits give low values 1.02 | S. cerevisiae deletion strains, locus YMR078C, strain ctf18, hits give low values 0.969 | S. cerevisiae deletion strains, locus YMR125W, strain sto1, hits give low values 1.02 | S. cerevisiae deletion strains, locus YMR129W, hits give low values 1.01 | S. cerevisiae deletion strains, locus YMR205C, strain PFK2, hits give low values 1.01 | S. cerevisiae deletion strains, locus YMR223W, strain ubp8, hits give low values 1.01 | S. cerevisiae deletion strains, locus YMR231W, strain pep5, hits give low values 1 | S. cerevisiae deletion strains, locus YMR263W, strain SAP30, hits give low values 0.999 | S. cerevisiae deletion strains, locus YMR307W, strain GAS1, hits give low values 1.01 and 1 | S. cerevisiae deletion strains, locus YNL067W, strain RPL9B, hits give low values 0.992 | S. cerevisiae deletion strains, locus YNL071W, strain lat1, hits give low values 1.01 | S. cerevisiae deletion strains, locus YNL128W, strain TEP1, hits give low values 0.965 and 0.986 | S. cerevisiae deletion strains, locus YNL175C, strain NOP13, hits give low values 1.01 | S. cerevisiae deletion strains, locus YNL183C, strain NPR1, hits give low values 0.912 | S. cerevisiae deletion strains, locus YNL197C, strain WHI3, hits give low values 1.01 | S. cerevisiae deletion strains, locus YNL209W, strain ssb2, hits give low values 1.02 | S. cerevisiae deletion strains, locus YNL224C, strain SQS1, hits give low values 0.995 | S. cerevisiae deletion strains, locus YNL233W, strain BNI4, hits give low values 1 | S. cerevisiae deletion strains, locus YNL248C, strain rpa49, hits give low values 1 | S. cerevisiae deletion strains, locus YNL250W, strain rad50, hits give low values 0.998 | S. cerevisiae deletion strains, locus YNL271C, strain bni1, hits give low values 0.991 | S. cerevisiae deletion strains, locus YNL298W, strain CLA4, hits give low values 0.981 | S. cerevisiae deletion strains, locus YNL307C, strain MCK1, hits give low values 0.978 | S. cerevisiae deletion strains, locus YNL322C, strain KRE1 (second series), hits give low values 0.99 | S. cerevisiae deletion strains, locus YNL322C, strain KRE1, hits give low values 0.992 | S. cerevisiae deletion strains, locus YNR049C, strain mso1, hits give low values 1.01 | S. cerevisiae deletion strains, locus YNR052C, strain pop2, hits give low values 0.98 | S. cerevisiae deletion strains, locus YOL006C, strain TOP1, hits give low values 1.07 | S. cerevisiae deletion strains, locus YOL012C, strain htz1 1.12 | S. cerevisiae deletion strains, locus YOL147C, strain pex11, hits give low values 0.981 | S. cerevisiae deletion strains, locus YOR001W, strain rrp6, hits give low values 1.02 | S. cerevisiae deletion strains, locus YOR061W, strain CKA2, hits give low values 1 | S. cerevisiae deletion strains, locus YOR069W, strain VPS5, hits give low values 0.985 | S. cerevisiae deletion strains, locus YOR070C, strain gyp1, hits give low values 1.01 | S. cerevisiae deletion strains, locus YOR080W, strain dia2, hits give low values 1.02 | S. cerevisiae deletion strains, locus YOR083W, strain WHI5 (second series), hits give low values 1.01 | S. cerevisiae deletion strains, locus YOR083W, strain WHI5, hits give low values 0.998 | S. cerevisiae deletion strains, locus YOR106W, strain vam3, hits give low values 1.04 | S. cerevisiae deletion strains, locus YOR136W, strain idh2, hits give low values 0.998 | S. cerevisiae deletion strains, locus YOR144C, strain elg1, hits give low values 0.992 | S. cerevisiae deletion strains, locus YOR184W, strain ser1, hits give low values 1 | S. cerevisiae deletion strains, locus YOR231W, strain MKK1, hits give low values 0.983 | S. cerevisiae deletion strains, locus YOR265W, strain rbl2, hits give low values 1.01 | S. cerevisiae deletion strains, locus YOR270C, strain vph1, hits give low values 1.04 | S. cerevisiae deletion strains, locus YOR290C, strain snf2, hits give low values 0.998 | S. cerevisiae deletion strains, locus YOR316C, strain cot1, hits give low values 0.979 | S. cerevisiae deletion strains, locus YPL051W, strain arl3, hits give low values 0.999 | S. cerevisiae deletion strains, locus YPL055C, strain LGE1, hits give low values 1.01 | S. cerevisiae deletion strains, locus YPL078C, strain atp4, hits give low values 1.04 | S. cerevisiae deletion strains, locus YPL106C, strain sse1, hits give low values 1.06 | S. cerevisiae deletion strains, locus YPL240C, strain hsp82, hits give low values 1 | S. cerevisiae deletion strains, locus YPL241C, strain CIN2, hits give low values 0.994 and 1 | S. cerevisiae deletion strains, locus YPL256C, strain CLN2, hits give low values 0.945 | S. cerevisiae deletion strains, locus YPR119W, strain clb2, hits give low values 0.986 | S. cerevisiae deletion strains, locus YPR141C, strain kar3, hits give low values 0.979 | S. cerevisiae deletion strains, locus YPR163C, strain tif3, hits give low values 0.979 | S. cerevisiae deletion strains, locus YPR167C, strain met16, hits give low values 0.987 | S. cerevisiae deletion strains, strain wtn01, hits give low values 0.969 | S. cerevisiae strains, strain wild type, hits give low values 1
